Records with an inconclusive call do not appear. Active and inactive are the calls of the source. Rule for the calls, unless noted: active = hit-call score of the fitted dose curve at least 0.9, where 1 is the maximum; inconclusive = response in the unintended direction; inactive = score below 0.9.
Key:
[1] = TOX21_p53_BLA_p2_viability: Viability Assessment in the Tox21 HCT-116 p53 Agonism Beta-lactamase Assay, Phase 2 (AID 2283591);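 note: actives lower the ATP signal meaning cytotoxicity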
Procedure, shortened: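 HCT116 p53-bla cells, 4000/well, dosed after 5 h plating (217-fold dilution of DMSO stocks) and incubated 16 h at 37C. Viability taken as cellular ATP by CellTiter-Glo luminescence after 30 min RT; signal loss marks cytotoxicity.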

[2] = TOX21_p53_BLA_p3_viability: Viability Assessment in the Tox21 HCT-116 p53 Agonism Beta-lactamase Assay, Phase 3 (AID 2283593);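 note: cells exposed to compound for 16 h before reading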
Procedure, shortened: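 HCT116 cells, 4000/well, dosed 5 h after plating by pin transfer (217-fold dilution from DMSO stock) and incubated 16 h at 37C, 5% CO2. Viability read as ATP luminescence with CellTiter-Glo after 30 min at room temperature.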

[3] = TOX21_p53_BLA_p4_viability: Viability Assessment in the Tox21 HCT-116 p53 Agonism Beta-lactamase Assay, Phase 4 (AID 2283597);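 note: hits lower the luminescence signal meaning cytotoxicity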
Procedure, shortened: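 4000 HCT116 cells per well; 5 h attachment; compounds from DMSO, 217-fold dilution; 16 h at 37C. Then CCF4-AM, 2 h RT, followed by CellTiter-Glo, 30 min RT, luminescence. Decrease = cytotoxicity.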

[4] = TOX21_p53_BLA_p5_viability: Viability Assessment in the Tox21 HCT-116 p53 Agonism Beta-lactamase Assay, Phase 5 (AID 2283600)
Procedure, shortened: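 Decreased CellTiter-Glo luminescence denotes lost viability. Exposure: 16 h at 37C, 5% CO2, with compounds from DMSO stocks diluted 217-fold in wells of 4000 cells.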

PGR (gene 5241) [5] = target: PGR (gene 5241) (UniProt P06401); experiment: TOX21_PR_BLA_Followup_Agonist_ratio: Tox21 HEK293 Progesterone Receptor (PR) Agonism Beta-lactamase Follow-Up Assay, Ratio (AID 2283933)
Chain of PGR (gene 5241) (P06401 whole entry, looked up): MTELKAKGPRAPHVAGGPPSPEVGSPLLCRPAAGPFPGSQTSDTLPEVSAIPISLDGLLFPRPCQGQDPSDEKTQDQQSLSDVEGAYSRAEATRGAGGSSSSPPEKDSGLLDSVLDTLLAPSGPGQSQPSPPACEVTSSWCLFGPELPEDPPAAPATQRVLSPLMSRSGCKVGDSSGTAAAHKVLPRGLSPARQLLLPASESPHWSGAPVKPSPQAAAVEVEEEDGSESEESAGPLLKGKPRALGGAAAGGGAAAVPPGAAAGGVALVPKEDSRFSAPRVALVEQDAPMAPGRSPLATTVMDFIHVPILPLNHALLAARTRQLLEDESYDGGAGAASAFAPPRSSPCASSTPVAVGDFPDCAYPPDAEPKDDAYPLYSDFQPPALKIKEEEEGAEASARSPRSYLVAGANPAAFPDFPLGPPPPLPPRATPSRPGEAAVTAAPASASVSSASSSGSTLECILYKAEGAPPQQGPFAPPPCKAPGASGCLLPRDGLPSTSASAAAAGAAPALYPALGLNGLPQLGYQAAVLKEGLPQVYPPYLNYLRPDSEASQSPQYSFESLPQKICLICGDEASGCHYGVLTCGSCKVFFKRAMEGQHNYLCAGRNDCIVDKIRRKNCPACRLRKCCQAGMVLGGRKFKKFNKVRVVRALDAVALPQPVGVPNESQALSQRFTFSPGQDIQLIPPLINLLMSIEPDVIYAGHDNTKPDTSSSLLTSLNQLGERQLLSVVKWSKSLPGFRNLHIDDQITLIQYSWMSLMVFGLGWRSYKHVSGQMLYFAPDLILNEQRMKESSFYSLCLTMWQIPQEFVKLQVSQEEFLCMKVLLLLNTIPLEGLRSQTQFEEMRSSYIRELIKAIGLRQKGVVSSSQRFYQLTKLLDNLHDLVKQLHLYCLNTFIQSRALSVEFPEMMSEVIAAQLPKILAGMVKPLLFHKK
Procedure, shortened: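 Cells were seeded and held 6 hr before compound addition, exposed for 16 hr at 37C, then given FRET substrate for 2 hr at room temperature. Agonism was scored from the blue/green substrate cleavage ratio against DMSO controls.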

PGR (gene 5241) [6] = target: PGR (gene 5241) (UniProt P06401); experiment: TOX21_PR_BLA_Followup_Antagonist_ratio: Tox21 HEK293 Progesterone Receptor (PR) Antagonism Beta-lactamase Follow-Up Assay, Ratio (AID 2283934);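 note: PR-UAS-bla HEK293T cells stimulated with 1 nM R5020 agonist for 16 hr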
Procedure, shortened: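 Cells are plated, rested 6 hr, then dosed with test compound in DMSO and challenged with 1 nM promegestone. After 16 hr incubation, substrate loading for 2 h at room temperature precedes fluorescence reading; viability is measured in the same wells.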

[7] = TOX21_PR_BLA_Followup_Agonist_viability: Viability Assessment in the Tox21 HEK293 Progesterone Receptor (PR) Agonism Beta-lactamase Follow-Up Assay (AID 2283935);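 note: signal loss means lower viability so actives are cytotoxic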
Procedure, shortened: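 Cells were plated in medium with 2% charcoal-stripped FBS and rested 6 hr. Compounds in DMSO were then added for 16 hr at 37C, followed by the FRET substrate step and CellTiter-Glo luminescence after 30 min.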

[8] = TOX21_PR_BLA_Followup_Antagonist_viability: Viability Assessment in the Tox21 HEK293 Progesterone Receptor (PR) Antagonism Beta-lactamase Follow-Up Assay (AID 2283936);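 note: cells exposed to compound with R5020 agonist for 16 h; hits lower the luminescence signal meaning cytotoxicity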
Procedure, shortened: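 PR-UAS-bla HEK293T cells in medium with 2% charcoal-stripped FBS were treated with compounds plus R5020 for 16 hr at 37C. After the beta-lactamase read, CellTiter-Glo was added to the same wells and luminescence read after 30 min at room temperature.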

PGR (gene 5241) [9] = target: PGR (gene 5241) (UniProt P06401); experiment: TOX21_PR_LUC_Followup_Agonist: Tox21 HEK293 Progesterone Receptor (PR) Agonism Luciferase Follow-Up Assay (AID 2283937; active = hit-call score of the fitted dose curve at least 0.9, where 1 is the maximum; inactive = score below 0.9)
Procedure, shortened: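 Seed HEK293-PR-A-luc cells, wait 5 h, add compounds in DMSO, incubate 16 h at 37C, add ONE-Glo, read luminescence after 30 min. Activity is increase over DMSO controls; run with a viability counter-screen.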

PGR (gene 5241) [10] = target: PGR (gene 5241) (UniProt P06401); experiment: TOX21_PR_LUC_Followup_Antagonist: Tox21 HEK293 Progesterone Receptor (PR) Antagonism Luciferase Follow-Up Assay (AID 2283938);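 note: curve fitted upward as signal gain over DMSO baseline despite antagonist label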
Procedure, shortened: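 HEK293-PR-A-luc cells, 3,000/well, preincubated 5 h at 37C before compound addition in DMSO; 16 h compound exposure at 37C. ONE-Glo luciferase luminescence read after 30 min at room temperature, fitted relative to DMSO baseline.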

[11] = TOX21_PR_LUC_Followup_Agonist_viability: Viability Assessment in the Tox21 HEK293 Progesterone Receptor (PR) Agonism Luciferase Follow-Up Assay (AID 2283941);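 note: loss of signal means cytotoxicity so actives lower viability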
Procedure, shortened: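 Multiplexed viability endpoint of the PR agonist luciferase follow-up: HEK293-PR-A-luc cells treated 16 h at 37C, with viability scored as decrease in CellTiter-Glo ATP signal.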

[12] = CCTE_Harrill_HTTr_Viability_MCF7: CCTE's 6-hour Cell Viability Assessment for the High-Throughput Transcriptomics (HTTr) Platform, in MCF-7 cells cultured in DMEM + 10% fetal bovine serum, Harrill Lab (AID 2284010; active = hit-call score of the fitted dose curve at least 0.9, where 1 is the maximum; inactive = score below 0.9)
Procedure, shortened: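 Read-out is propidium iodide gain of signal by high-content imaging, reflecting membrane integrity loss. Measurements are taken 6 h after dosing, eight concentrations per chemical, with DMSO serving as baseline for bidirectional curve fitting.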

[13] = CCTE_Harrill_HTTr_Apoptosis_MCF7: CCTE's 6-hour Apoptosis Assessment for the High-Throughput Transcriptomics (HTTr) Platform, in MCF-7 cells cultured in DMEM + 10% fetal bovine serum, Harrill Lab (AID 2284011; active = hit-call score of the fitted dose curve at least 0.9, where 1 is the maximum; inactive = score below 0.9)
Procedure, shortened: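 MCF-7 cells in DMEM + 10% FBS exposed 6 h to chemicals over an eight-point dilution series. Caspase-3/7 activation imaged by high-content CellEvent Green staining; fitted bidirectionally versus DMSO.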

[14] = CCTE_Harrill_HTTr_CellCount_MCF7: CCTE's Cell Proliferation Assessment for the High-Throughput Transcriptomics (HTTr) Platform, Harrill Lab (AID 2284012);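 note: cells exposed to compound for six hours; intended direction is loss of nuclei count meaning fewer cells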
Procedure, shortened: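 Cell count served as viability reporter: loss of Hoechst-stained nuclei, counted by high content imaging, marks decreased growth or survival. Exposure was 6 h in MCF-7 cells across eight concentrations, with DMSO as baseline.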

[15] = target: Cellular tumor antigen p53 (Homo sapiens) (UniProt P04637); experiment: TOX21_p53_BLA_p4_ratio: Tox21 HCT-116 p53 Agonism Beta-lactamase Assay, Ratio, Phase 4 (AID 2283601)
Chain of Cellular tumor antigen p53 (Homo sapiens) (P04637 whole entry, looked up): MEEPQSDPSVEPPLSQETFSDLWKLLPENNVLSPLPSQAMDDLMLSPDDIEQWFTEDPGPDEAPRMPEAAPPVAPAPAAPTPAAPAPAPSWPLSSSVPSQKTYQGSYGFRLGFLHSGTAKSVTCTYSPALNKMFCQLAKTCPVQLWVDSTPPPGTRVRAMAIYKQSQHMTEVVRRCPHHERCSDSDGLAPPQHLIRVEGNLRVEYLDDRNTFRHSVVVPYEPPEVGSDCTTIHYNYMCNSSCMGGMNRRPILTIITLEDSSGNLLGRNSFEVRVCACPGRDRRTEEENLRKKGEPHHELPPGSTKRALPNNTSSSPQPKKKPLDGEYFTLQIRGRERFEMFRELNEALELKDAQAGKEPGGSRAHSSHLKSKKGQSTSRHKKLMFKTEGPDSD
Procedure, shortened: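 HCT-116 p53 beta-lactamase reporter cells (4000/well) preincubated 5 h, then compound (217-fold dilution of DMSO stock) for 16 h at 37C. CCF4-AM substrate added 2 h at room temperature; 460/530 nm emission ratio fitted upward versus DMSO.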

[16] = TOX21_PR_LUC_Followup_Antagonist_viability: Viability Assessment in the Tox21 HEK293 Progesterone Receptor (PR) Antagonism Luciferase Follow-Up Assay (AID 2283940)
Procedure, shortened: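 HEK293-PR-A-luc, 3,000 cells/well; 5 h at 37C/0% CO2; compound pin transfer; 16 h incubation; CellTiter-Glo ATP luminescence, signal loss = cytotoxicity.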

[17] = target: Cellular tumor antigen p53 (Homo sapiens) (UniProt P04637); experiment: TOX21_p53_BLA_p5_ratio: Tox21 HCT-116 p53 Agonism Beta-lactamase Assay, Ratio, Phase 5 (AID 2283599)
Procedure, shortened: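 HCT-116 p53-bla cells (4000/well) plated 5 h, dosed with compound (217-fold DMSO dilution) for 16 h at 37 C; CCF4-AM substrate 2 h at room temperature. Activity is the 460/530 nm emission ratio (405 nm excitation), fitted in gain-of-signal direction versus DMSO.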

Measured: AC50

Cc1cc(C)c(C=C2C(=O)Nc3ccccc32)[nH]1
active: [13] 15.2 µM
not listed: [15] | [16] | [17]
inactive: all other assays above

CCN(CC)CCOCCOC(=O)C1(c2ccccc2)CCCC1
inactive: [1] | [2] | [3] | [4] | [15]

CCOC(=O)C(C)O (stereo not drawn)
inactive: [1] | [2] | [3] | [4] | [15]

Cc1ccc(/C(=C\CN2CCCC2)c2cccc(/C=C/C(=O)O)n2)cc1
inactive: [1] | [2] | [3] | [15]

NCc1ccccc1Sc1ccccc1CO
inactive: [1] | [2] | [3] | [15]

O=C(CCCN1CCC(O)(c2cccc(C(F)(F)F)c2)CC1)c1ccc(F)cc1
inactive: [1] | [2] | [3] | [4] | [15]

C[C@H]1C[C@H]2[C@@H]3CCC4=CC(=O)C=C[C@]4(C)[C@@]3(Cl)[C@@H](O)C[C@]2(C)[C@@]1(O)C(=O)CO
not listed: PGR (gene 5241) [5] | [8] | PGR (gene 5241) [9] | [12] | [13] | [14] | [17]
inactive: all other assays above

C[C@@H]1C[C@H]2[C@@H]3C[C@H](F)C4=CC(=O)C(Cl)=C[C@]4(C)[C@@]3(F)[C@@H](O)C[C@]2(C)[C@@]1(O)C(=O)CO
inactive: [1] | [2] | [17] | [4] | PGR (gene 5241) [6] | [8] | PGR (gene 5241) [10] | [16] | [11]

COC(=O)C(c1ccccc1Cl)N1CCc2sccc2C1 (stereo not drawn)
active: PGR (gene 5241) [6] 28.9 µM | PGR (gene 5241) [10] 23 µM
inactive: [1] | [2] | [17] | [4] | [7] | [8] | [11]

CC(=O)Oc1ccc([N+](=O)[O-])cc1CCl
inactive: [1] | [2] | [17]

Source: PubChem BioAssay (EPA / NIEHS)
